Shown are actives, neighbours in structure and some others; about 0.45% of the full set was active somewhere.
Menin-MLL FL inh: inhibitors of human menin-MLL interaction, wild-type MLL peptide | Fluorescence polarization, fluorescein-MLL peptide displacement from menin | FP activity change, % at 61.4 µM | 290,000 tested, under 10 active | AID 1766; active means well fitted curve in the direction sought with a large enough effect in the polarisation, not every such curve was filed as active; inconclusive means small, poorly fitted or top-dose-only effect, or effect the other way, or a change in a side signal; inactive means no such curve, though single readings can be large or run the other way; the % refers to the polarisation; further: % of control where 0% means no effect
Menin-MLL TR inh: displaces Texas Red mutant MLL peptide from human menin. O00255. Menin + Texas Red MLL mutant peptide, fluorescence polarization. Potency, µM (series often up to 61.6 µM), without a hit: at the highest dose FP activity change, negative = inhibition, hits mostly inhibitors. 0.23% of 270,000 active; active means well fitted inhibition curve with a large enough effect in the polarisation, with a control signal flat, not every such curve was filed as active; inconclusive means small, poorly fitted or top-dose-only effect, or effect the other way, or a change in a side signal; inactive means no such curve, though single readings can be large or run the other way; the % refers to the polarisation; further: potency means the concentration at half of the fitted maximal effect; % of control where 0% means no effect
pAkt inh: inhibitors of Akt phosphorylation. Neuro2A IGF-stimulated pAkt S473 HTRF, 20 min; hits give low values. activity change, % for hits at 50 µM. 0.32% of 360,000 active. AID 651550; in the data active means activity change below about -80%; inconclusive means mostly about -51% to -80%; further: on the % scale 0 is the no-effect control and ±100 the full control effect
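Neuro2A cells in DMEM with 0.5% FBS, overnight at 37 deg C, given compound at single 50 µM final, then IGF (6 nM final) for 20 min at 37 deg C. Lysed; phospho-Akt Ser473 by HTRF after 24 h, 665/615 ratio.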
S-ASM inh: blocks human secretory acid sphingomyelinase | P17405 | placental ASM, HMU-PC fluorogenic substrate, 60 min | Potency, µM (highest dose often 57.5 µM), without a hit: at the top dose activity change, negative = inhibition, most hits filed as inhibitors | 0.006% of 340,000 active | AID 504937; further: potency means the concentration at half of the fitted maximal effect
Target sequence (P17405 47-631 limits assumed): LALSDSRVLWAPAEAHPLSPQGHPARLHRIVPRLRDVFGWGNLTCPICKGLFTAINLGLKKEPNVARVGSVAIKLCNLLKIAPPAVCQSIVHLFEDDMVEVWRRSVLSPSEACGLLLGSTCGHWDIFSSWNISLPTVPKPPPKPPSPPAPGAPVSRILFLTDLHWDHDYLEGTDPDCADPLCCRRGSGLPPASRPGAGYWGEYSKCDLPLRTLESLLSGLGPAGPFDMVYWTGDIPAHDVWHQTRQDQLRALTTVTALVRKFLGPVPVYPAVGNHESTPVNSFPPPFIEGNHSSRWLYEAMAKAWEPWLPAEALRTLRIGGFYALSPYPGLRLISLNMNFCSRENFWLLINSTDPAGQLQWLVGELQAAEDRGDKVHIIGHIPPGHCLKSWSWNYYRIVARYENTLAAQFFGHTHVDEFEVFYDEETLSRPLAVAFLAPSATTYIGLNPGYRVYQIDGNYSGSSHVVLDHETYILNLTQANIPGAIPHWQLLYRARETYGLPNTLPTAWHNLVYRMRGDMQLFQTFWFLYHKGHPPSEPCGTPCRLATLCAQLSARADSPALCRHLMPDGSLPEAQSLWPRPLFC
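Human placenta-derived ASM enzyme was preincubated with compound for 10 minutes at room temperature, then given fluorogenic substrate HMU-PC0 (9 uM final) for 60 minutes at 37 °C; a pH 10 stop preceded fluorescence reading at Ex 386/Em 447 nm.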
MBNL1-CUG inh: inhibitors of human MBNL1 binding to CUG repeat RNA. TR-FRET MBNL1-His/biotin-(CUG)12 binding, 665/545 ratio. Q9NR56. Potency, µM (highest dose often 57.5 µM), for inactives: at the highest dose activity change, negative = inhibition, actives largely listed as inhibitors. 0.036% of 280,000 active. AID 2675; active means well fitted inhibition curve with a large enough effect in the signal ratio, with a control signal flat, not every such curve was filed as active; inconclusive means small, poorly fitted or top-dose-only effect, or effect the other way, or a change in a side signal; inactive means no such curve, though single readings can be large or run the other way; the % refers to the signal ratio; further: potency means the concentration at half of the fitted maximal effect; on the % scale 0 is the no-effect control and ±100 the full control effect
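TR-FRET between His-tagged MBNL1 and biotin-(CUG)12 RNA, detected with Tb anti-His antibody (0.055 ng/ul) and streptavidin-XL665 (5 nM), 60 min at room temperature. Compounds titrated 92 nM to 58 uM; 665/545 nm ratio normalized to buffer and complex controls.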
MLL CXXC-DNA inh: inhibitors of human MLL CXXC domain-DNA interaction. Q03164. MLL-CXXC / FITC-HOXA9 DNA fluorescence polarization. Potency, µM (top dose mostly 115 µM), for the others: top-dose activity change, negative = inhibition, actives largely listed as inhibitors. 0.037% of 290,000 active. AID 2662; active means well fitted inhibition curve with a large enough effect in the polarisation, with a control signal flat, not every such curve was filed as active; inconclusive means small, poorly fitted or top-dose-only effect, or effect the other way, or a change in a side signal; inactive means no such curve, though single readings can be large or run the other way; the % refers to the polarisation; further: potency means the concentration at half of the fitted maximal effect
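Fluorescence polarization: 7 uM MLL-CXXC (stock) preincubated 5 min with compounds, then 50 nM fluorescein-HOX-A9 DNA (stock) added; 30 min ambient. Buffer 50 mM Tris-HCl pH 7.5, 50 mM NaCl, 1 mM DTT, 0.05% BSA.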
MBNL1 TRFRET: confirmation of inhibitors of human MBNL1-poly(CUG) RNA binding; TR-FRET MBNL1-His / biotin-(CUG)12 binding, 60 min; shares compounds with MBNL1-CUG inh; AID 493199; 50% of 140 active; Potency, µM (series often up to 57.6 µM), for the others: at the highest dose activity change, negative = inhibition, hits mostly inhibitors
MBNL1-CUG Alpha: confirmation of MBNL1-(CUG)12 RNA binding inhibitors, orthogonal format; 30% of 140 active; AlphaScreen MBNL1-His / biotin-(CUG)12 binding; AID 493205; shares compounds with MBNL1-CUG inh; Potency, µM (top dose mostly 57.7 µM), inactives show at the top dose activity, negative = inhibition, hits mostly inhibitors
Menin-MLL HTRF: MBNL1-CUG RNA binding inhibitor counterscreen activity. shares compounds with MBNL1-CUG inh. His-Menin/biotin-MLL peptide TR-FRET counterscreen. Potency, µM (highest dose often 57.6 µM), for the others: at the top dose activity, negative = inhibition, actives largely listed as inhibitors. 20% of 120 active. AID 651843
* marks the source's active call; other numbers are inactive results; i = inactive; ? = inconclusive; nt = no result given. Unless noted, the call rests on the fitted dose curve; in most records, active means well fitted curve in the direction sought with a large enough effect; inconclusive means small, poorly fitted or top-dose-only effect, or another doubt; inactive means no such curve, though single readings can be large; an effect the other way counts as inactive or inconclusive.

SMILES	Menin-MLL FL inh	Menin-MLL TR inh	pAkt inh	S-ASM inh	MBNL1-CUG inh	MLL CXXC-DNA inh	MBNL1 TRFRET	MBNL1-CUG Alpha	Menin-MLL HTRF
NCCCC(N)CC(=O)NCC1NC(=O)C(CO)NC(=O)C(N)CNC(=O)C(C2CCN=C(N)N2)NC(=O)/C(=C/NC(N)=O)NC1=O (stereo not drawn)	-6	-1%	nt	nt	nt	-13%	-1%	-7%	nt
Cc1nc2c(C)cccc2c(SC(=N)N)c1CC=C(Cl)Cl	3	nt	i	45%	nt	11%	nt	nt	nt
COc1ccc(CC(=O)Oc2ccc(C)cc2Br)cc1OC	nt	nt	i	-6%	16µM*	-2%	?	5.2µM*	16µM*
S=c1[nH]nc(-c2ccccc2)n1/N=C/c1cccc(Cl)c1	-1	-15%	i	-11%	2%	-14%	nt	nt	nt
CCCCC[C@H](O)/C=C/[C@@H]1[C@@H](C/C=C\CCCC(=O)OC)[C@@H](O)C[C@H]1O	-1	-14%	i	2%	nt	-22%	?	10µM*	2%
CCOC(=O)CCCCC(=O)c1[nH]c(=O)[nH]c1CSc1nnc2c3ccccc3n(C(C)C)c2n1	nt	3%	i	-3%	28µM*	?	?	3.7µM*	-11%
CC(C)N1CCC2(CC1)C(C#N)=C(N)NC(S)=C2C#N	?	15%	nt	nt	?	16%	21µM*	-12%	18µM*
Cc1cc(NC(=S)NC(=O)CC(C)C)ccc1Br	3	11%	i	-3%	3%	-2%	nt	nt	nt
CCn1cc(C(=O)NP(=O)(Nc2ccc(C)cc2)Nc2ccc(C)cc2)c2ccccc21	0	nt	i	-2%	nt	0%	nt	nt	nt
NC(=NCc1ccc2c(c1)OCO2)NC(=O)c1ccccc1	-1	-9%	i	-6%	nt	-23%	13µM*	13µM*	4%
Cc1ccc(C)c(CSc2nnc([C@@H]3CCCN3)o2)c1	2	nt	i	3%	2%	1%	nt	nt	nt
O=C(NC1CCCCC1)C(c1ccccc1F)N(Cc1ccco1)C(=O)c1ccccn1 (stereo not drawn)	0	-18%	i	-13%	-2%	2%	nt	nt	nt
N#CC(C(=O)NCCc1ccccc1)c1nc2ccccc2nc1N1CCCCC1 (stereo not drawn)	3	-1%	i	16%	-1%	-19%	nt	nt	nt
O=C(Nc1cccnc1Cl)c1cc(-c2cccc(O)c2)on1	-3	?	i	0%	7.1µM*	6%	13µM*	?	-62%
COc1cc(C(=O)N/N=C/c2ccc(OC)c(CN3CCN(c4ccc(F)cc4)CC3)c2)ccc1O	2	11%	i	0%	32µM*	38%	?	-29%	-18%
Cc1nc2ccccc2c(=O)n1Cc1ccco1	0	nt	i	-2%	3%	22%	nt	nt	nt
CC(C)(C)OC(=O)N[C@@H](Cc1ccccc1)C(=O)N[C@@H](CO)[C@H](O)[C@@H]1C[C@@H]1C(=O)NC1CC1	3	14%	i	5%	-7%	-3%	nt	nt	nt
Cc1ccc(C(=O)NCCN2C3=NC[C@H](C(C)C)N3C[C@H]2Cc2ccc(O)cc2)cc1Br	-1	-19%	i	-12%	40µM*	0%	41µM*	?	-26%
CCN=C1Sc2nc3ccc(OCC)cc3cc2CN1CCOC	-1	0%	i	1%	9%	-2%	nt	nt	nt
CC(C)OC(=O)CSc1nnc(-c2cnccn2)n1C	2	-7%	i	2%	40µM*	5%	?	-10%	0%
COc1ccc(-c2nc3ccncc3[nH]2)cc1OC	1	-17%	i	-1%	20µM*	2%	6.5µM*	-8%	18µM*
COc1cc(S(=O)(=O)N2CCN(C)CC2)ccc1Cl	-1	-7%	i	4%	2%	-3%	nt	nt	nt
COc1ccc(CCNC(=O)C2CC(=O)N(c3ccc(C)cc3)C2)cc1OC (stereo not drawn)	3	0%	i	0%	-4%	4%	?	-8%	1%
CCOC(=O)c1ccc(NC(=O)CCc2nc(-c3ccccc3Cl)no2)cc1	0	?	i	-22%	-10%	18%	nt	nt	nt
O=C1c2cccnc2C(O)N1Cc1ccccc1 (stereo not drawn)	-7	6%	i	-1%	-2%	23%	nt	nt	nt
SMILES	Menin-MLL FL inh	Menin-MLL TR inh	pAkt inh	S-ASM inh	MBNL1-CUG inh	MLL CXXC-DNA inh	MBNL1 TRFRET	MBNL1-CUG Alpha	Menin-MLL HTRF
O=C(COC(=O)c1ccccc1NCc1ccco1)Nc1ccc2c(c1)OCO2	1	?	i	341%	6%	0%	nt	nt	nt
CCOC(=O)/C(=N\Nc1cc(Cl)ccc1Cl)N1CC(C)OC(C)C1 (stereo not drawn)	3	nt	i	-4%	2%	?	nt	nt	nt
O=C1c2ccccc2C(=O)C12OC2c1cccc2ccccc12 (stereo not drawn)	-20	-5%	i	0%	25µM*	9%	-22%	?	7%
O=C1NC(=O)C2C1C(c1ccccc1)N1C3C(=O)NC(=O)C3C(c3ccccc3)N21 (stereo not drawn)	3	7%	i	10%	32µM*	-9%	?	?	1%
CCCCC[C@H](O)/C=C/[C@@H]1[C@@H](C/C=C\CCCC(=O)O)[C@@H](O)C[C@H]1O	-2	-4%	i	7%	35%	8%	nt	nt	nt
Cn1nccc1NC(=O)Nc1cccc(Br)c1	-1	17%	i	3%	10µM*	-2%	8.2µM*	-5%	26µM*
C[C@]12C[C@@](C)(C=C1/C=C/c1ccc(F)cc1)C(=O)C[C@H]2c1ccc(F)cc1	-1	19%	nt	nt	nt	nt	nt	nt	nt
O=C(C[C@H]1C[C@H](C(=O)N2CCOCC2)[C@@]2(CCC3CCCC3)c3[nH]c4ccc(Cl)cc4c3CCN2C1=O)NCCc1ccccn1	nt	nt	i	1%	nt	nt	nt	nt	nt
COC(=O)C1=C(C)OC(N)=C(C#N)C1c1cc(C)sc1C (stereo not drawn)	6	0%	i	2%	-21%	0%	nt	nt	nt

Compound activity deposited in PubChem BioAssay by National Center for Advancing Translational Sciences (NCATS).
